Screening results as filed in PubChem BioAssay.
This excerpt belongs to a sample that is enriched for hits.
CHX counter: counter-screen for Shiga toxin inhibitors: cycloheximide protein synthesis inhibition | cell reporter, cycloheximide protein synthesis inhibition counterscreen | hit rate 12% among 300,000 | max response, % | AID 2314; in the data active means max response mostly above about 13%, no sharp cut-off; inactive means mostly below about 14%; further: read at 38.3 µM for the half of the compounds with a filed dose
TbPYK inhibitor: T. brucei pyruvate kinase inhibition | Q57TT1 | TbPYK enzyme, Kinase-Glo Plus ATP luminescence, 45 min | Potency, µM (series often up to 76.8 µM), most hits filed as inhibitors | hit rate 0.12% among 410,000; active means well fitted curve in the direction sought with a large enough effect; inconclusive means small, poorly fitted or top-dose-only effect, or another doubt; inactive means no such curve, though single readings can be large; an effect the other way counts as inactive or inconclusive; further: nearly all actives have a fitted effect of over 50% in size
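T. brucei PYK with substrate was exposed to pin-transferred compounds across a concentration series, then started with 130 uM ADP (final). After 45 min at room temperature, Kinase-Glo Plus luminescence was read, normalized and curve-fitted.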
LmPK inh: blocks Leishmania mexicana pyruvate kinase activity; purified LmPK, Kinase-Glo ATP luminescence, 1 h; Q27686; Potency, µM (titrated, usually from 57.5 µM), hits mostly inhibitors; hit rate 0.37% among 290,000; AID 1721; active means well fitted curve in the direction sought with a large enough effect; inconclusive means small, poorly fitted or top-dose-only effect, or another doubt; inactive means no such curve, though single readings can be large; an effect the other way counts as inactive or inconclusive
Target sequence (Q27686 whole entry, looked up): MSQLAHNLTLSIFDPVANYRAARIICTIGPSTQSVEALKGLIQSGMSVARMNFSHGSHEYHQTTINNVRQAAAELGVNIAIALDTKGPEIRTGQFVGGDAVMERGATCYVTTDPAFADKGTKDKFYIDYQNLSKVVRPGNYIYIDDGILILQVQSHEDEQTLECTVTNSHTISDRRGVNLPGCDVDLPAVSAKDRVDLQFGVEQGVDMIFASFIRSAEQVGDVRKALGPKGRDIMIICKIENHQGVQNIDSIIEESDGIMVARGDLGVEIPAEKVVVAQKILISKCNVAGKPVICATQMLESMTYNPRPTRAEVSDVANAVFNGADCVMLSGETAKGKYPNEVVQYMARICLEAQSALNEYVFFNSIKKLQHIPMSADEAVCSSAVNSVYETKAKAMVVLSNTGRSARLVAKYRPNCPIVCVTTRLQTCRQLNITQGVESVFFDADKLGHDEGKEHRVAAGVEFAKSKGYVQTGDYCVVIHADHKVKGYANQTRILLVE
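0.1 nM LmPK, 0.5 mM PEP, 0.1 mM ADP; 50 mM imidazole pH 7.2, 7 mM MgCl2, 50 mM KCl; 1 h RT. Kinase-Glo luminescence readout, normalized to no-enzyme (full inhibition) and uninhibited wells.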
NS1 inh: influenza NS1 inhibition | Potency, µM (highest dose often 46.1 µM) | hit rate 0.4% among 270,000 | AID 2326; further: actives are rising curves; nearly all actives have a fitted effect of over 50% in size
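A cell-based growth assay was used: compounds that relieve NS1-induced slow growth of budding yeast raise OD600. Assay medium was yeast nitrogen base with ammonium sulphate and -URA supplement, pH 6.0, with 2% galactose.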
SARS PLpro yeast: SARS-CoV PLP inhibition in yeast; hit rate 0.19% among 330,000; S. cerevisiae expressing SARS-CoV PLpro, growth rescue; Potency, µM (titrated, usually from 32.9 µM), actives largely listed as activators; further: nearly all actives have a fitted effect of over 55% in size
Shiga toxin inh: Shiga toxin inhibition; Vero cells, Shiga toxin protein synthesis inhibition reporter; inhibition, % at 38.7 µM; hit rate 9.2% among 290,000; AID 2315; in the data active means inhibition mostly above about 28%, no sharp cut-off; inactive means mostly below about 43%
Hits are given with their value; . = inactive; ? = inconclusive; / = no result shown; + = active, no number. Unless noted, the call rests on the fitted dose curve.

SMILES	CHX counter	TbPYK inhibitor	LmPK inh	NS1 inh	SARS PLpro yeast	Shiga toxin inh
O=C(Nc1ccc2nc(SCCOc3ccccc3)sc2c1)c1ccc2c(c1)OCO2	/	.	/	/	/	/
O=C(N/N=C/C1CC=CCC1)c1cc(Br)ccc1O (configuration not stated)	31	.	.	.	?	.
CCCc1[nH]nc2c1C(c1ccc(O)c(OC)c1)C(C#N)=C(N)O2 (configuration not stated)	.	.	.	.	.	.
CC(=O)Nc1ccc(NC(=O)c2ccc(-c3ccccc3Cl)o2)cc1	/	.	/	/	.	/
COc1cccc(C(=O)Nc2cccc(-c3cn4ccsc4n3)c2)c1OC	/	.	/	/	/	/
Cn1c(=O)n(C)c2cc(N3CCOCC3)c(NS(=O)(=O)c3ccc(Cl)cc3)cc21	/	.	/	/	/	/
COc1ccc(N2CCN(C(=O)Cn3c(-c4cccs4)cc4ccccc43)CC2)cc1	/	.	/	/	/	/
O=C(CNC(=O)c1ccco1)Nc1ccc(Br)cc1	45	.	.	.	.	61
CN(Cc1ccco1)c1ncnc2ccc(-c3ccc4c(c3)OCCO4)cc12	/	/	/	/	.	/
COc1ccc(Cn2c(SCC#N)nc3ccc(N4CCOCC4)cc3c2=O)cc1	58	.	.	/	.	124
COc1ccc(-c2ccc(C)cc2)cc1C1C2C=CCC(C)C2C(=O)N1Cc1ccccc1 (configuration not stated)	.	/	/	/	/	.
O=C(c1ccccc1)c1ncc[nH]1	18.7	.	.	.	.	.
COc1ccc(CCC(=O)Nc2nc3ccccc3[nH]2)cc1	19	.	.	.	.	.
Cc1nn(-c2ccccc2)c(Cl)c1/C=N/NC(=O)c1ccccc1F	37	.	.	.	.	64
COc1cccc(/C=C/c2nc3c(cnn3-c3ccccc3)c(=O)[nH]2)c1	15	.	.	.	.	.
COCCN(C(=O)CCc1nnc(Cc2c[nH]c3ccccc23)o1)C(C)C	.	.	.	.	.	.
O=C(N/N=C/c1cccnc1)c1ccc(NC(=O)c2ccccc2Cl)cc1	.	.	.	.	.	.
COc1ccccc1NS(=O)(=O)c1cccc(C(=O)NNC(=O)C(C)NC(=O)c2ccco2)c1 (configuration not stated)	/	.	/	/	.	/
O=C1CCCCC/C1=N/Nc1ccc(OCc2ccccc2)cc1	12	.	.	.	.	.
COc1ccc(/C=C/C(=O)c2ccc[nH]2)c(OC)c1OC	26	.	.	.	.	100
O=C(CN1CCN(S(=O)(=O)c2ccc(F)cc2)CC1)Nc1ccc(F)cc1F	60.1	.	.	.	.	37.5
COc1ccc(CCNC(=S)NC(=O)c2ccccc2)cc1C	8.4	.	.	.	.	.
C/C(Cn1nnc([N+](=O)[O-])n1)=N\NC(=O)c1ccccc1O	32.4	.	.	.	.	51.7
COc1ccc2nc(NC(=O)CN3CCN(C)CC3)sc2c1	46	.	.	.	.	152
Cc1cc(C(=O)CSc2n[nH]c(N)n2)c(C)n1C1CC1	.	.	.	.	.	.
SMILES	CHX counter	TbPYK inhibitor	LmPK inh	NS1 inh	SARS PLpro yeast	Shiga toxin inh
CSc1ccc(NC(=O)NCc2ccccc2)cc1	44.3	.	.	.	.	90.9
CCCCOc1ccc(CN(CCO)CCO)cc1[N+](=O)[O-]	49.9	.	.	.	.	124.6
COc1cc(NC(=O)n2ncc3cc(Cl)ccc32)cc(OC)c1	43	.	.	.	.	60
Cn1c(NC(=O)c2cccc(Cn3cc(Cl)cn3)c2)nc2ccccc21	69	.	.	.	.	195
O=C(O)c1cc(N/N=C/c2cccs2)ccc1Cl	49	/	.	.	.	95
Cc1cccn2c(=O)c3cc(C(=O)NCCN4CCOCC4)c(=N)n(Cc4ccc(F)cc4)c3nc12	.	.	.	.	.	.
CC(C)NC(=O)c1ccccc1S(=O)(=O)c1ccccc1C#N	.	.	.	.	.	.
COC(=O)CNC(=O)C(C)NC(=O)OCc1ccccc1 (configuration not stated)	.	.	.	.	.	.
CCOC(=O)c1sc(N2C(=O)c3oc4ccccc4c(=O)c3C2c2ccc(C(C)(C)C)cc2)nc1C (configuration not stated)	/	.	/	/	/	/
CN(C)C(=C(C#N)C#N)N1CCN(c2ccc(Cl)cc2)CC1	.	.	.	.	.	.
NC(=O)Cn1nnc(-c2ccc(C(F)(F)F)cc2)n1	.	.	.	.	.	32
O=C(NCC(=O)N1CCN(c2ccccc2)CC1)c1cccs1	22.1	.	.	.	.	.
Cc1[nH]nc2c1C(c1ccc(F)cc1)C(C#N)=C(N)O2 (configuration not stated)	.	.	.	.	.	.
Cc1ccc(-c2noc(CCC(=O)N3CCCC3)n2)cc1	27	.	.	.	.	46
COc1ccc(C2CC(=O)C=C3c4ccc(OC)cc4CCC32)cc1 (configuration not stated)	/	.	/	/	/	/
CCc1ccc(CN(Cc2cn[nH]c2-c2ccc(OC)cc2)C(=O)Nc2ccc(Br)cc2)cc1	/	.	/	/	/	/
COc1ccc(NC(=O)c2sc3nc(C)c(C(=O)Nc4ccc(Cl)cc4)c(-c4ccc(Br)cc4)c3c2N)cc1	/	.	/	/	/	/
CCN(Cc1cnn(C)c1)C(=O)c1cc(COc2cc(C)c(Cl)c(C)c2)on1	24	.	.	.	.	.
O=C(Cc1c(O)c2ccccc2[nH]c1=O)NCc1cccc(F)c1	.	.	.	.	.	.
CC(C)(C)c1ccc(/C=C/C(=O)N2CCOCC2)cc1	66	.	.	.	.	113
CCCCCOc1ccc(Cn2ccnc2)cc1[N+](=O)[O-]	.	.	.	.	.	63.9
COc1ccc(NC(=S)Nc2ncccc2C)c(OC)c1	63	.	.	.	.	.
COc1ccc(S(=O)(=O)c2c(O)c(C)cc(NS(=O)(=O)c3ccc(Cl)cc3)c2C(C)C)cc1	/	.	/	/	/	/
CN(C)CCCN(C(=O)c1ccc(Cl)s1)c1nc2cc3c(cc2s1)OCO3	.	.	.	.	.	.
COc1ccc2cc(CN(CC3CCCO3)C(=O)Nc3ccccc3)c(=O)[nH]c2c1 (configuration not stated)	.	.	.	.	.	.
CSc1ccccc1NC(=O)c1cc(CC(C)C)on1	62.3	.	.	.	.	69.5
Clc1cccc(OCc2nnc(-c3ccccc3Br)o2)c1	38	.	.	.	.	86
COC(=O)c1cc(-c2ccc(C)cc2)n[nH]1	48.1	.	.	.	.	81.7
NC(=O)C1CCN(C(=O)CCSCc2ccc(Cl)c(Cl)c2)CC1	.	.	.	.	.	.
